Measured values: PubChem BioAssay (NCATS)
Inconclusive results are not listed. A call without a number means that no potency is given here. Active and inactive are the calls of the source. The call rests on the fitted dose curve; in most records, active means well fitted inhibition curve with a large enough effect; inconclusive means small, poorly fitted or top-dose-only effect; inactive means no such curve, though single readings can be large or run the other way.

Assay: Primary qHTS for inhibitors of nuclear receptor binding SET domain protein 2 (NSD2) in an RCH-ACV wild type WT cells (2C) (AID 1645877); further: nearly all actives have a fitted effect of over 70% in size
Conditions: RCH-ACV (leukaemia line) NSD2 WT (2C) viability, CellTiter-Glo, 72 h; series mostly up to 44.9 µM
Potency means the concentration at half of the fitted maximal effect.

| Structure (SMILES) | Potency |
| --- | --- |
| O=S(=O)(F)Cc1ccccc1 | inactive |
| O=C(N[C@H]1CN2CCC1CC2)c1ccc(Cl)cc1 | inactive |
| COc1ccc(C(=O)c2c(C)n(CCN3CCOCC3)c3cc(I)ccc23)cc1 | 14.8 µM (active) |
| COc1ccc2c(c[n+](C)c3c4cc5c(cc4ccc23)OCO5)c1OC | inactive |
| C[C@](O)(COc1ccc(C#N)cc1)C(=O)Nc1ccc(C#N)c(C(F)(F)F)c1 | 20.9 µM (active) |
| Clc1ccccc1C(c1ccccc1)(c1ccccc1)n1cccn1 | inactive |
| COc1cc([C@@H]2c3cc4c(cc3[C@@H](O)C3COC(=O)C32)OCO4)cc(OC)c1O (some centres undefined) | 0.372 µM (active) |
| C#CC1(O)CCC2C3CCC4=CC(=O)CCC4(C)C3CCC21C (centres undefined) | inactive |
| COC(=O)[C@@H](N)CCCN=C(N)N[N+](=O)[O-] | inactive |
| CC(C)Oc1cccc(NC(=O)c2ccccc2C(F)(F)F)c1 | 24.3 µM (active) |
| CCCC[N+]1(C)[C@H]2CC(OC(=O)[C@H](CO)c3ccccc3)C[C@H]1[C@H]1O[C@H]12 (some centres undefined) | inactive |
| CN1[C@H]2CC(O)C[C@H]1[C@H]1O[C@H]12 (some centres undefined) | inactive |
| CCN1C[C@]2(OC(=O)c3ccccc3NC(C)=O)CC[C@H](OC)[C@@]34[C@H]5CC6[C@@H](OC)C[C@](O)(C(C[C@@H]23)[C@@H]14)[C@@]5(O)[C@@H]6OC | inactive |
| O=S(=O)(CC1CS1)c1ccc(Oc2ccccc2)cc1 (centres undefined) | 5.25 µM (active) |
